From PubChem BioAssay AID1345085 (National Center for Advancing Translational Sciences (NCATS), 2018) come the findings set out here.

Results filed as inconclusive are left out. Calls of active or inactive are those of the source. Calls follow the shape of the dose curve; as a rule, active = well fitted cell-killing curve with a large enough effect; inconclusive = small, poorly fitted or top-dose-only effect, or effect the other way; inactive = no such curve, though single readings can be large or run the other way.
Potency is read from the fitted curve at half-maximal effect.

The experiment deals with CAOV3. The experiment is described as follows: Confirmatory qHTS for gynecologic anti-cancer compounds from libraries of approved drugs and bioactive compounds. Also: nearly all actives have a fitted effect of over 55% in size. The note with it: gynecologic cancer cell panel viability, ATPlite luminescence, 48 h; series mostly up to 57.6 µM. The method, boiled down: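 Seeding 1,000 cells per well preceded overnight (16 h) attachment, after which 48 h drug treatment across 57.5 uM–0.977 nM (11 points) was applied. Remaining cellular ATP, detected by ATPlite luminescence, defined IC50.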
On to `COc1cc2c(NC3CCN(C(C)C)CC3)nc(C3CCCCC3)nc2cc1OCCCN1CCCC1`, for which the Potency is 8.63 µM (active).

For the compound `O=C(Nc1cn[nH]c1-c1nc2ccc(CN3CCOCC3)cc2[nH]1)NC1CC1`, the Potency was 0.122 µM (active).

`Nc1ncn([C@@H]2O[C@H](CO)[C@@H](O)[C@H]2O)c(=O)n1`: the Potency entry was “inactive”.

For `CNC1CCC(N(Cc2cccc(-c3ccncc3)c2)C(=O)c2sc3ccccc3c2Cl)CC1` (configuration not stated), the Potency was 27.3 µM (active).

On to `COc1cc(Nc2c(C#N)cnc3cc(OCCCN4CCN(C)CC4)c(OC)cc23)c(Cl)cc1Cl`, for which the Potency was 27.3 µM (active).

In the case of `CC(=O)c1cnc2ccc(-c3cc(Cl)c(O)c(Cl)c3)nc2c1NC1CCC(CN(C)C)CC1` (configuration not stated), the Potency was 0.157 µM (active).

Regarding `COc1ccc2c(c1OC)C(=O)O[C@@H]2[C@H]1c2c(cc3c(c2OC)OCO3)CCN1C`, the Potency entry is “inactive”.

In the case of `CCN(CC)CCNC(=O)c1c(C)[nH]c(/C=C2\C(=O)Nc3ccc(F)cc32)c1C`, the Potency was 15.8 µM (active).

For `NCCOc1cc(C(=O)Nc2cc(OCCN)c3ccccc3n2)nc(C(=O)Nc2cc(OCCN)c3ccccc3n2)c1`, the Potency result was “inactive”.

For the compound `Cc1cc(C(=O)N2CCN(c3cccc(Cl)c3)CC2)n(-c2ccccc2)n1`, the Potency entry is “inactive”.

With `CCS(=O)(=O)c1cccc(-c2cc(C(=O)NC3CCN(C)CC3)c(C)c3[nH]c4ncc(C)cc4c23)c1`, the Potency was 0.672 µM (active).

Regarding `CCN1CCN(Cc2ccc(Nc3ncc(F)c(-c4cc(F)c5nc(C)n(C(C)C)c5c4)n3)nc2)CC1`, the Potency result was “inactive”.

`CCCc1nn(C)c2c(=O)[nH]c(-c3cc(S(=O)(=O)N4CCN(C)CC4)ccc3OCC)nc12`: the Potency entry was “inactive”.

With `Cn1cc(-c2[nH]c3cc(NC(=O)[C@H](N)C4CCCCC4)cc4c3c2C=NNC4=O)cn1`, the Potency is 3.85 µM (active).

On to `Cc1ccc(-n2[nH]c(C)c(N=Nc3cccc(-c4cccc(C(=O)O)c4)c3O)c2=O)cc1C`, for which the Potency is 27.3 µM (active).

Consider `COc1c(C)c2c(c(O)c1C/C=C(\C)CCC(=O)OCCN1CCOCC1)C(=O)OC2`, for which the Potency result was “inactive”.

Take `CCCCc1oc2ccccc2c1C(=O)c1cc(I)c(OCCN(CC)CC)c(I)c1`: the Potency was 79.4 µM (active).

As for `CCOc1ccc(Nc2nc(-c3c(C)nc4ccccn34)cs2)cc1`, the Potency entry was “inactive”.

Take `Cn1c(=O)c(-c2c(Cl)cccc2Cl)cc2cnc(Nc3cccc(C(=O)O)c3)nc21`: the Potency is 2.73 µM (active).

In the case of `Cc1ccc(C(=O)N(CCCN)C(c2nc3cc(Cl)ccc3c(=O)n2Cc2ccccc2)C(C)C)cc1` (configuration not stated), the Potency is 17.2 µM (active).

Turning to `CN1CCN(c2cccc(Nc3nc4c(-c5ccc(S(C)(=O)=O)cc5)cccn4n3)c2)CC1`, the Potency was 27.3 µM (active).

As for `Nc1ccc(-c2ccc3ncc4ccc(=O)n(-c5cccc(C(F)(F)F)c5)c4c3c2)cn1`, the Potency is 3.43 µM (active).

For `Cc1ccc(C(=O)Nc2ccc(CN3CCN(C)CC3)c(C(F)(F)F)c2)cc1C#Cc1cnc2cccnn12`, the Potency was 19.3 µM (active).

Turning to `CCC1C(=O)N(C)c2cnc(Nc3ccc(C(=O)NC4CCC(N5CCN(CC6CC6)CC5)CC4)cc3OC)nc2N1C(C)C` (configuration not stated), the Potency is 2.17 µM (active).

Turning to `Cc1nc(Nc2ncc(C(=O)Nc3c(C)cccc3Cl)s2)cc(N2CCN(CCO)CC2)n1`, the Potency was 24.3 µM (active).

As to `Cc1nc(Nc2n[nH]c3c2CN(C(=O)NC(CN(C)C)c2ccccc2)C3(C)C)c2sccc2n1` (configuration not stated), the Potency was 0.306 µM (active).

Turning to `CC(C)n1nc(-c2cc3cc(O)ccc3[nH]2)c2c(N)ncnc21`, the Potency was 19.3 µM (active).

In the case of `C[C@@H](Oc1cc(-c2cnn(C3CCNCC3)c2)cnc1N)c1c(Cl)ccc(F)c1Cl`, the Potency is 17.2 µM (active).

In the case of `Nc1ncnc2c1ncn2[C@@H]1O[C@H](CO)C[C@H]1O`, the Potency entry is “inactive”.

In the case of `C=CC(=O)Nc1cc2c(Nc3ccc(F)c(Cl)c3)ncnc2cc1OCCCN1CCOCC1`, the Potency is 27.3 µM (active).

Turning to `COc1cc(N2CCC(N3CCN(C)CC3)CC2)ccc1Nc1ncc(Cl)c(Nc2ccccc2S(=O)(=O)C(C)C)n1`, the Potency was 3.43 µM (active).

In the case of `CN1CCN(CCOc2cc(OC3CCOCC3)c3c(Nc4c(Cl)ccc5c4OCO5)ncnc3c2)CC1`, the Potency entry is “inactive”.
